# Source: PubChem BioAssay
# Compounds with a hit are over-represented: about 3.5% of the library has one in this group of screens.
# mHTT CaM bind: mHTT-calmodulin interaction abrogation | P42858 | AlphaScreen His-mHTT/GST-CaM binding, luminescence | inhibition, % at 15 µM | actives 3.6% (n = 190,000) | AID 1671202
# Pf apPOL inh: Pf-apPOL DNA polymerase inhibition | actives 0.25% (n = 210,000) | inhibition, % at 10 µM | AID 1794808 | Recombinant Pf-apPOL, molecular beacon fluorescence, 1.5 h
# Numbers stand for hits; n = inactive; x = no result given; ! = not confirmed by another sample. No stated cut-off is given here; in the data, active means inhibition above about 50%; inactive means the rest.
SMILES,mHTT CaM bind,Pf apPOL inh
Cc1ccccc1OCC(=O)O,n,n
Cc1ccc(C2CC(c3ccccc3)=NN2C(=O)CN2CCOCC2)cc1 (stereo unspecified),n,n
CCCCC(=O)NC(c1ccccc1OC)c1cc(Cl)c2cccnc2c1O (stereo unspecified),n,n
Cc1ccccc1OCC(=O)N1N=C(c2ccc(Cl)cc2)CC1(O)C(F)(F)F (stereo unspecified),96.0,n
O=C(Nc1nnc(C2CC(=O)N(c3ccccc3)C2)o1)c1ccccc1 (stereo unspecified),n,n
Cc1nnc(NC(=O)c2ccc(=O)n(Cc3cccc([N+](=O)[O-])c3)c2)s1,n,n
Cc1cc(CNC(=O)C(=O)Nc2ccc(C(F)(F)F)cc2)c(C)o1,n,n
CCN(CC)c1ccc(C2NN=C(Cc3ccccc3)S2)cc1 (stereo unspecified),85,n
CC1=NN(c2ccccc2)C(=O)/C1=C/c1ccc(N)cc1,57.0,n
COc1ccccc1C1N(c2ccc(Cl)cc2)C(=O)C2CCCN21 (stereo unspecified),50.3,n
CC(C)c1ccc(CN2CC(C(=O)Nc3ccccc3)CC2=O)cc1 (stereo unspecified),n,n
CC(=O)NC1=NN(C(C)=O)C(c2ccc(OCc3ccccc3)c(OCc3ccccc3)c2)S1 (stereo unspecified),n,n
CC1=NN(c2nc(-c3ccc(C#N)cc3)cs2)C(=O)C1,n,n
Cn1nc(C(=O)N2CCc3nc4cc(-c5ccccc5)[nH]n4c(=O)c3C2)c2ccccc21,n,n
CCOC(=O)c1ccc(Nc2nnnc3c2cnn3-c2ccccc2)cc1,n,n
NC(=O)c1cc([N+](=O)[O-])ccc1NCc1ccccc1,n,n
Cc1ccc(C)n1-c1ccc2ncccc2c1,66.9,n
COc1ccc(-c2noc(C3CCCN3C(=O)c3ccccc3F)n2)cc1 (stereo unspecified),n,n
CS(=O)(=O)N1CCC(C(=O)N2CCc3nc(NC(=O)C4CC4)sc3C2)CC1,n,n
Cc1ccc(NC(=O)CN2CCC3(CC2)N=C(c2ccccc2)C(=O)N3)c(C)c1,56.2,n
CCOc1ccc(/C=C/C(=O)Nc2ccc3nc(N4CCOCC4)cc(C)c3c2)cc1OC,n,n
O=C(Nc1ccccc1C(=O)NCc1ccco1)c1ccc(F)cc1,n,n
O=C(NCc1ccccn1)c1ccc2c(c1)N(Cc1ccc(F)cc1)C(=O)CS2,n,n
O=C(O)COc1ccccc1O,94!,n
CC1(C)CC(=O)C2=C(C1)N(c1ccc(Br)cc1)C(N)=C(C#N)C2c1cccs1 (stereo unspecified),n,n
SMILES,mHTT CaM bind,Pf apPOL inh
O=C1N(CN2CCN(Cc3ccccc3)CC2)c2ccccc2C12OCC(CO)([N+](=O)[O-])CO2 (stereo unspecified),n,n
Cc1sc2ccn(CC(C)C)c(=O)c2c1C(=O)N1CCN(C)CC1,n,n
Cc1cc(O)c(C(C[N+](=O)[O-])c2ccc(Cl)cc2Cl)c(=O)o1 (stereo unspecified),n,n
O=C(NCc1cccnc1)/C(=C\c1cccnc1)NC(=O)c1ccccc1,n,n
Oc1ccc(Nc2nc(-c3ccccc3)cs2)cc1,79,n
O=C(N1CCC(n2nc(-c3ccsc3)ccc2=O)CC1)C1(c2ccccc2)CC1,n,n
O=C(c1cccn2c(=O)c3cc(Cl)ccc3nc12)N1CCN(c2ccc(Cl)cc2)CC1,n,n
O=C(O)C1CCCN1S(=O)(=O)c1ccc(Cl)s1 (stereo unspecified),n,x
O=C(C=Cc1ccco1)c1ccc(O)cc1,n,n
O=C(O)c1cc2nc(-c3ccco3)cc(C(F)(F)F)n2n1,n,n
O=C(c1ccc(F)cc1)N1CCCC(c2ccnc(-c3ccccc3)n2)C1 (stereo unspecified),n,n
COc1ccc(/C=C2\C=C(c3ccccc3)N(c3ccc(O)cc3)C2=O)cc1,59,n
Cc1ccc2nc(-c3ccc(N=Cc4ccccc4O)cc3)sc2c1,x,n
CC(CC(=O)Nc1nc2c(s1)CCCC2)c1ccccc1 (stereo unspecified),n,n
NS(=O)(=O)c1ccc(NC(NC(=O)c2cccc([N+](=O)[O-])c2)C(Cl)(Cl)Cl)cc1 (stereo unspecified),n,n
COc1ccc(Nc2ccc(OC)cc2)cc1,90,n
O=C(NCc1ccc(F)cc1)C1CCN(c2nnc(-c3ccccc3)o2)CC1,n,n
Cc1cc(C2C3=C(CC(C)(C)CC3=O)N=C3c4ccccc4C(=O)C32)cc(C)c1O (stereo unspecified),n,n
C=CCN1N=C(NC(=O)c2cccc(Br)c2)SC=C1c1ccccc1,55.0,n
COc1ccc(N2C(=O)C(O)=CC2(OC)c2ccccc2)cc1 (stereo unspecified),67.0,n
Cc1ccc(SC[C@H](c2ccccc2)N2CCN(CCc3ccccc3)CCC2=O)cc1,100,n
Cc1ccc2c(c1)C1C=CCC1C(c1ccccc1Cl)N2 (stereo unspecified),83,n
CSc1cccc(NC(=O)CN2CCC3(CC2)N=C(c2cccc(C)c2)C(=O)N3)c1,69.6,n
COc1ccc(-c2cc3ccc(O)c(CN(C)C)c3oc2=O)cc1,n,n
COCCCNC(=O)C1CCN(Cc2cc3ccccc3n2Cc2ccc(C)cc2)CC1,76,n
COc1ccc(N2CC(c3nnc(NC(=O)Cc4ccc(Cl)cc4)o3)CC2=O)cc1 (stereo unspecified),n,n
